Bioassay records as filed in PubChem BioAssay.
hgDAF12 agonist – H. glycines DAF-12 receptor agonists, primary screen, cell-based, luminescence, HEK293, GAL4 fusion, UAS-luciferase | Nuclear hormone receptor DAF-12 (Heterodera glycines), GAL4 fusion | HEK293 GAL4-hgDAF12 UAS-luciferase reporter, agonist luminescence; normalized to butyrate control | activation, % at 6.8 µM | 370,000 compounds, 1.8% hits | AID 687014, 2013;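 active = activation above a cutoff set at the mean of all screened compounds plus 3 SD, cut at about 10% in these data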;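 note: 0% = DMSO wells and 100% = sodium butyrate wells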
DAX1 inh-1 – DAX1 (NR0B1) inhibitors, primary screen, cell-based, HEK293, Gal4-DAX1, luciferase luminescence. Nuclear receptor subfamily 0 group B member 1 (Homo sapiens), P51843. HEK293 Gal4-DAX1 luciferase reporter. inhibition, % at 6.75 µM. 340,000 compounds, 0.99% hits. AID 504766, 2011;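 active = inhibition above the mean over all tested compounds plus 3 SD, cut at about 4.2% in these data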;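 note: 0% = DAX1-transfected cells with DMSO and 100% = empty-vector control cells with DMSO; inhibition shows as a rise in luminescence from relieved DAX1 repression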
Target sequence (P51843 207-470 limits assumed): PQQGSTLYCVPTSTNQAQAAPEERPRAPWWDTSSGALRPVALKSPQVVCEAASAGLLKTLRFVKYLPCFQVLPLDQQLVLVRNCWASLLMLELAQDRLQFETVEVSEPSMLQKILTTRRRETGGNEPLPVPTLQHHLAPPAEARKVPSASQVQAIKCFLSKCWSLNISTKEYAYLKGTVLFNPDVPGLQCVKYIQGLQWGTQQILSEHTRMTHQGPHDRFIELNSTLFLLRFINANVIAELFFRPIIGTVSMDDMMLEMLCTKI
DAX1 inh-2 – DAX1 (NR0B1) inhibitors on StAR promoter, primary screen, cell-based, luminescence, SF-1 (NR5A1), full-length DAX-1; 370,000 compounds, 1.1% hits; HEK293T StAR-luciferase reporter, SF-1/DAX-1 repression relief; AID 652010, 2013; inhibition, % at 6.8 µM;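 active = inhibition above the mean over all tested compounds plus 3 SD, cut at about 3.6% in these data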;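 note: 0% = DAX-1 cells with DMSO and 100% = cells lacking DAX-1 with DMSO; higher inhibition means more luminescence from relief of DAX-1 repression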
hcDAF12 agonist – H. contortus DAF-12 nuclear receptor activators, primary screen, cell-based, luminescence, HEK293, lit1-tk-luc reporter | HEK293 hcDAF-12 lit1-tk-luc reporter; 0% DMSO, 100% Δ7-dafachronic acid | activation, % at 6.8 µM | AID 652067, 2013 | 370,000 compounds, 1.4% hits;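 active = activation above the mean of all tested compounds plus 3 SD, cut at about 5.5% in these data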;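 note: 100% = response to 3 µM Δ7-dafachronic acid high control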
ssDAF-12 act – S. stercoralis DAF-12 nuclear receptor activators, primary screen, cell-based, luminescence, HEK293, GRIP1 co-expression, lit1-tk-luc; Nuclear hormone receptor DAF-12 (Strongyloides stercoralis); HEK293 ssDAF-12/GRIP1 lit1-tk-luc reporter; % of 3 µM dafachronic acid response; activation, % at 6.8 µM; 370,000 compounds, 1% hits; AID 652126, 2013;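 active = activation above the mean over all tested compounds plus 3 SD, cut at about 0.9% in these data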;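 note: 0% = DMSO-only wells and 100% = 3 µM delta7-dafachronic acid wells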
An asterisk follows results filed as active. Compounds with a hit are over-represented: about 4.1% of the library has one in this group of screens.

Results for Cc1cccc(NC(=S)NC(=O)/C=C/c2ccccc2)n1 ?
hgDAF12 agonist: 6.0; DAX1 inh-1: 4.3*; DAX1 inh-2: 1.0; hcDAF12 agonist: 2.2; ssDAF-12 act: -0.9

How did O=C(N/N=C/c1cccnc1)c1ccc2ccccc2c1O do in these assays?
hgDAF12 agonist: 0.4; DAX1 inh-1: 0.6; DAX1 inh-2: 1.6; hcDAF12 agonist: 1.6; ssDAF-12 act: -0.8

How did CC(=O)Nc1cccc(-c2nc3ccccc3o2)c1 do in these assays?
hgDAF12 agonist: 1.1; DAX1 inh-1: -1.5; DAX1 inh-2: 0.8; hcDAF12 agonist: -1.8; ssDAF-12 act: -1.4

What do the screens show for `Cc1ccc(Oc2ccc(NC(=O)CCC(=O)OCC(=O)c3cccs3)cc2)cc1C`?
hgDAF12 agonist: 4.6; DAX1 inh-1: 4.5*; DAX1 inh-2: -0.8; hcDAF12 agonist: 0.7; ssDAF-12 act: -1.8

How did CC1=NN(c2nc(-c3ccc(C)cc3)cs2)C(=O)C1N=Nc1cccc(O)c1 (configuration not stated) do in these assays?
hgDAF12 agonist: -2.5; DAX1 inh-1: -0.8; DAX1 inh-2: 0.5; hcDAF12 agonist: -0.6; ssDAF-12 act: -0.6

Results for O=C(NCc1ccc(F)cc1)c1ccc2c(=O)n3c(nc2c1)CCCCC3 ?
hgDAF12 agonist: -1.5; DAX1 inh-1: 5.0*; DAX1 inh-2: -0.7; hcDAF12 agonist: 0.6; ssDAF-12 act: -1.3

Results for CC(=O)Nc1ccc(NC(=O)COC(=O)c2ccccc2SCC(=O)N2CCCC2)cc1 ?
hgDAF12 agonist: 1.5; DAX1 inh-1: -1.9; DAX1 inh-2: -0.5; hcDAF12 agonist: -1.5; ssDAF-12 act: -1.2

How did Cc1ccc(CSc2nnc(-c3cc(-c4ccc(F)cc4)n[nH]3)n2N)cc1 do in these assays?
hgDAF12 agonist: -0.2; DAX1 inh-2: -0.1; hcDAF12 agonist: -4.4; ssDAF-12 act: -1.7

What do the screens show for `CCOc1cc(N2CCOCC2)c(OCC)cc1NC(=O)c1ccc2ccccc2n1`?
hgDAF12 agonist: 5.7; DAX1 inh-1: -0.5; DAX1 inh-2: 1.6; hcDAF12 agonist: 3.2; ssDAF-12 act: 0.9*

How did O=C1CC(SC2=NCCS2)C(=O)N1c1ccc(Cl)cc1 (configuration not stated) do in these assays?
hgDAF12 agonist: -3.3; DAX1 inh-1: -0.7; DAX1 inh-2: -0.1; hcDAF12 agonist: 0.1; ssDAF-12 act: 1.4*

Results for COc1cc2cnc(-c3cccnc3)cc2cc1OC ?
hgDAF12 agonist: 0.1; DAX1 inh-1: -0.3; DAX1 inh-2: -0.5; hcDAF12 agonist: 0.1; ssDAF-12 act: -1.5

Results for COc1ccc(OC)c(-c2nnc(SCC(=O)NC3CCCCC3)o2)c1 ?
hgDAF12 agonist: 1.8; DAX1 inh-1: 0.6; DAX1 inh-2: -1.0; hcDAF12 agonist: -2.3; ssDAF-12 act: -1.1

What do the screens show for `NC(=O)CCCn1c(C(=O)c2ccc(Cl)cc2)c2ccc(C(F)(F)F)cc2[n+]1[O-]`?
hgDAF12 agonist: -0.8; DAX1 inh-1: 0.0; DAX1 inh-2: -0.3; hcDAF12 agonist: 4.5; ssDAF-12 act: 1.2*

What do the screens show for `COc1ccc(-c2cc3c(=O)n(CC(=O)Nc4ccc(Cl)cc4)nc(C)n3n2)cc1`?
hgDAF12 agonist: 0.7; DAX1 inh-1: 0.6; DAX1 inh-2: 0.6; hcDAF12 agonist: 6.4*; ssDAF-12 act: -1.1

Results for Cc1nc2ccccc2n1C(c1cccnc1)c1nc2ccccc2[nH]1 (configuration not stated) ?
hgDAF12 agonist: 2.9; DAX1 inh-2: 1.2; hcDAF12 agonist: 0.2; ssDAF-12 act: -0.9

How did O=C(Nc1cccc(S(=O)(=O)N2CCCCCC2)c1)c1ccc2ccccc2n1 do in these assays?
hgDAF12 agonist: 5.4; DAX1 inh-1: 0.8; DAX1 inh-2: 2.3; hcDAF12 agonist: 6.4*; ssDAF-12 act: 0.0
